Source: PubChem BioAssay (National Center for Advancing Translational Sciences (NCATS))
HPGD block: inhibitors of human 15-hydroxyprostaglandin dehydrogenase (HPGD). P15428. purified HPGD, NADH fluorescence kinetic, PGE2 substrate. Potency, µM, hits mostly inhibitors. hit rate 4.3% among 150,000
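20 nM HPGD preincubated 15 min at room temperature with compound in 50 mM Tris-HCl pH 8, 0.01% Tween 20. Started with 1 mM NAD+ and 30 uM prostaglandin E2; NADH fluorescence (360/450 nm) read 5 times over 30-s intervals, last minus first.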
PNC assembly inh: perinucleolar compartment assembly inhibition; activity change (PNC), negative = inhibition, % at 10 µM; PC3M PTB-GFP, PNC prevalence imaging, 16 h; hits give low values; hit rate 3.1% among 140,000;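 active = readout at or below -70, meaning at least 70% loss of cells showing the perinucleolar compartment, a nuclear body marking cancer cells; inconclusive = readout between -30 and a set limit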
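Compounds are pinned in duplicate onto adhered PC3M cells stably expressing GFP-tagged PTB and incubated 16 h at 37 C. Cells are then fixed, nuclei stained with Hoechst, and PNC-positive cells counted.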
ALDH1A1 inh: ALDH1A1 (human) enzyme inhibition; Purified ALDH1A1, NADH fluorescence, propionaldehyde substrate; P00352; AID 1030; Potency, µM (doses to about 75.3 µM), most hits filed as inhibitors; hit rate 7.3% among 220,000
Target sequence (P00352 whole entry, looked up): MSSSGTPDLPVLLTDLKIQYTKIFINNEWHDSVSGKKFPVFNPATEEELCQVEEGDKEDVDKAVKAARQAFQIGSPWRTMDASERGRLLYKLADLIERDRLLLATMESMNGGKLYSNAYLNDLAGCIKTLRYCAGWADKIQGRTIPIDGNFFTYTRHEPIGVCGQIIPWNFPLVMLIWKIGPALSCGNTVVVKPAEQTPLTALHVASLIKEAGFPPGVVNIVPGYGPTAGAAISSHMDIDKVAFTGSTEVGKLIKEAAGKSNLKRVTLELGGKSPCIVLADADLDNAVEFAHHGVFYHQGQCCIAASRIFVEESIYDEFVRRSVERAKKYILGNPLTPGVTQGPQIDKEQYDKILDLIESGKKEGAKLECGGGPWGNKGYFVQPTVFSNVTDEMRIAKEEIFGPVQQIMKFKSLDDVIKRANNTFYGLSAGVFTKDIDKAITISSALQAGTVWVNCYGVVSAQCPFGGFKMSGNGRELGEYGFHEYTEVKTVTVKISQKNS
A number is an active result; n = inactive; u = inconclusive; x = no result given; [ ] = another dose, or the depositor's remark. Only some compounds are listed: those with a hit (about 11% of all), similar ones and a draw of the others. Unless noted, calls come from the whole dose curve; as a rule, active = well fitted inhibition curve with a large enough effect (not every such curve was filed as active); inconclusive = small, poorly fitted or top-dose-only effect, or another doubt; inactive = no such curve, though single readings can be large or run the other way.

SMILES | HPGD block | PNC assembly inh | ALDH1A1 inh
Cn1cc(Br)c(-c2cccc(NC(=O)CCCC(=O)O)c2)n1 | x | x | n
CC(=O)c1cccc(NC(=O)C(Sc2ncnc3ccccc23)c2ccccc2)c1 (centres undefined) | u | n | n
Cc1ccc(CSCCNC(=O)c2cccc([N+](=O)[O-])c2)cc1 | n | u | n
O=C(NC1CCCC1)C1CCN(C(=O)c2ccc(-c3ccccc3)cc2)CC1 | x | x | n
O=C(CSc1cccc2cccc(Cl)c12)NCc1cccs1 | 10µM | u | n
O=C(CSc1nnc(-c2cccnc2)n1Cc1ccco1)c1ccc2ccccc2c1 | n | n | u
N#CCc1nn(-c2ccc(F)cc2)c(N)c1C#N | x | x | n
CCC(=O)N/N=C(\C)CC(=O)Nc1ccc(F)cc1 | x | x | n
CC(C)NC(=O)N1CC[C@@]2(CCCN(C(=O)c3ccncc3)C2)C1 | n | x | n
COc1cc([N+](=O)[O-])ccc1NC(=O)CN1CCOCC1 | x | x | n
COc1ccc(OC)c(C2C(C#N)=C(N)Oc3cc(N)ccc32)c1 (centres undefined) | n | n | 11µM
COc1cc(C=O)ccc1OCCCOc1ccc([N+](=O)[O-])cc1 | n | n | u
Cc1[nH][nH]c(=O)c1C(c1ccc(-c2ccccc2C(=O)O)o1)c1c(C)[nH][nH]c1=O | x | x | 5µM
Cc1[nH]c2ccc(F)cc2c1CCN(Cc1cccnc1)C(=S)Nc1cccc(F)c1 | x | x | n
O=C(NCc1ccccc1)C(=O)NCC1COc2ccccc2O1 (centres undefined) | n | n | u
O=C(O)CC(NC(=O)c1cccc([N+](=O)[O-])c1)c1ccc2c(c1)OCO2 (centres undefined) | x | x | n
O=C(COC(=O)c1cc(S(=O)(=O)N2CCOCC2)ccc1Cl)Nc1ccc2c(c1)OCO2 | n | n | u
O=C(O)c1cn(Cc2ccccn2)c(=O)c2ccccc12 | x | x | n
O=C(/C=C(\O)c1ccccc1)c1ccccc1O | 20µM | x | n
Cc1nn(-c2ccccc2)c(Cl)c1/C=N/NC(=O)C1COc2ccccc2O1 (centres undefined) | n | n | 2.8µM
CC(C)CNC(=O)c1ccc(Cl)c(N)c1 | n | n | n
COC(=O)c1ccc(C(NC(=O)OCc2ccccc2)/C(C)=C/[C@@H](C)C(=O)NCc2nc3ccccc3s2)cc1 (some centres undefined) | n | x | n
Nc1nccc(-c2ccc(-n3cccc3)cc2)n1 | x | x | n
O=C(O)CCCCn1c(SCC(=O)Nc2ccccc2C(F)(F)F)nc2ccsc2c1=O | n | -113.4 | n
CCN1C(=O)N[C@@H](c2ccccc2)C1=O | n | x | n
SMILES | HPGD block | PNC assembly inh | ALDH1A1 inh
CCC1CCCCN1C(=O)CSc1nc2c([nH]c3ccccc32)c(=O)n1C (centres undefined) | n | n | u
CCN(CC)S(=O)(=O)c1cccc(NC(=O)/C=C/c2cccc([N+](=O)[O-])c2)c1 | n | n | 7.9µM
CN(C(=O)c1ccc(COc2ccccc2Br)o1)c1ccccc1 | x | x | n
CC(=O)c1cccc(S(=O)(=O)N2CCCC(c3nc(-c4ccc(C)o4)no3)C2)c1 (centres undefined) | n | n | 10µM
Cc1ccccc1OCC(=O)NNC(=O)CCN1C(=O)c2ccccc2C1=O | x | x | n
Cc1nc(SCC(=O)NCc2ccco2)nc(C)c1C | 7.94µM | u | 25.1µM
Nc1ccc(N2CCN(c3ccc(F)cc3)CC2)cc1 | x | x | 22µM
O=C(Cc1ccccc1)NNC(=S)Nc1ccc(Cl)cc1 | n | n | 25.1µM
Cc1cccc(OCC(=O)Nc2ccccc2C(F)(F)F)c1 | 17.8µM | n | n
CCn1ncc(CN2CCN(Cc3cccc(OC)c3)C(CCO)C2)c1C (centres undefined) | x | x | n
COC(=O)CCC(=O)OC1(C)C(=O)C=C2C=C(C3CC3)N(c3ccc(OC)cc3)C=C2C1=O (centres undefined) | n | x | n[13.5 µM]
Cc1nc2cc(NC(=O)CCS(=O)(=O)c3ccccc3)ccc2s1 | n | n | n
O=C1[C@H]2CCC=C[C@H]2[C@H](c2cccc(Br)c2)N1Cc1ccccc1 | n | x | n
CCCCOC(=O)c1ccc(NC(=O)/C=C/c2cccs2)cc1 | n | n | n
Cc1nc2c(C)cccc2cc1C(=O)N/N=C/c1cccnc1 | n | u | n
Cc1cc(C)c(CN2CCN(Cc3ccc(C)o3)C(CCO)C2)c(-n2cccn2)c1 (centres undefined) | x | x | n
CN(Cc1nc(-c2ccccn2)no1)S(=O)(=O)c1ccc(Cl)cc1 | 25µM | u | u
COc1ccc(C(=O)NCCC2=CCCCC2)cc1 | n | n | n
N#CC1=C(N)OC2=C(C(=O)CCC2)C1c1ccccc1 (centres undefined) | n | n | n
CC(c1ccccc1)n1cc(C(=O)NCc2ccccn2)nn1 (centres undefined) | n | n | n
CSCCCNC(=S)N1CCN(S(=O)(=O)c2cccc(C(F)(F)F)c2)CC1 | n | n | n
O=C(Nc1ccccc1)c1ccc(NCCN2CCOCC2)c(S(=O)(=O)N2CCOCC2)c1 | n | n | n
CCOC(=O)c1cc(NC(=O)c2ccccc2)c(=O)oc1C(F)(F)F | x | x | n
C[C@H](CCC(=O)O)[C@H]1CC[C@@H]2[C@@H]3CC[C@H]4C[C@@H](O)CC[C@@]4(C)[C@@H]3C[C@H](O)[C@@]21C | n | x | n[13.5 µM]
O=C(c1ccccc1[N+](=O)[O-])N1CCN(Cc2ccc3c(c2)OCO3)CC1 | n | n | n
SMILES | HPGD block | PNC assembly inh | ALDH1A1 inh
CCC1CCCCN1C(=O)CSc1nnc(-c2ccc3c(c2)OCCO3)o1 (centres undefined) | u | -107 | u
Fc1ccc(NC(=S)Nc2ccccc2Cl)cc1 | x | x | n
O=C(O)c1ccc(S(=O)(=O)c2ccc3c(c2)C(=O)N(CC2CCCO2)C3=O)cc1 (centres undefined) | n | -100 | n
CCOC(=O)C1C(C(=O)OC)=C(c2ccc(F)cc2)c2ccc(OC)cc2N1S(=O)(=O)C(F)(F)F (centres undefined) | n | x | u
CCC(C)NC(=O)CNC(=S)N(Cc1ccccc1F)C1CCCCC1 (centres undefined) | x | x | 10µM
CCCCNC(=O)C1CCC(CNS(=O)(=O)c2ccc(C)cc2)CC1 (centres undefined) | x | x | 10µM
O=C(c1cc2ccccc2[nH]1)N1CCOCC1 | n | n | n
CCN1C(=O)N(C(C)=O)C2C1N(C(C)=O)C(=O)N2C(C)=O (centres undefined) | x | x | n
CCCCNC(=S)NCCN1CCN(C(=S)NCCCC)CC1 | x | x | n
COn1c(SC(C)C)nc2ccccc2c1=O | n | n | n
CC1=C(C)CC(C(=O)NNC(=O)c2csc(C)c2C)C(C(=O)O)C1 (centres undefined) | n | u | n
COc1ccc(C(=O)NNC(=O)CSc2nnc(C)n2C)cc1 | x | x | n
CN(C)c1ccc(C=Nc2cnn(C)c2C(N)=O)cc1 | n | n | 3.5µM
CC(=O)OC(C(=O)NC1CCCCC1)c1ccc(Cl)cc1 (centres undefined) | n | n | n
Cc1cc(NC(=O)CN2CC(C)OC(C)C2)n(-c2nc3ccccc3s2)n1 (centres undefined) | n | -99 | n
Clc1ccccc1NN(Cc1ccncc1)c1ccccc1Cl | n | x | u
CCC(=O)Nc1ccc(N2CCCCC2)cc1 | n | n | n
CCOC(=O)c1c(C)c(C)n2c1NC(=O)C2 | n | x | n[13.5 µM]
O=C(O)c1cc(Br)ccc1NN=C1CCCCC1 | 25µM | u | u
CCOCCCNC(=O)CNC(=S)N(Cc1ccccc1F)C1CCCCC1 | n | n | 14µM
COc1ccc(C2CCCN2C(=S)Nc2cccc(C)c2C)cc1OC (centres undefined) | x | x | n
CC(C)=CCC/C(C)=C/CO/N=C1/[C@H]2O[C@@H]2[C@@H](O)[C@H]2[C@H]1CCn1c(=O)n(C)c(=O)n12 | x | x | n[13.5 µM]
